Experimental findings from ChEMBL document CHEMBL4513216, “Probing the Open Global Health Chemical Diversity Library for Multistage-Active Starting Points for Next-Generation Antimalarials” (ACS Infect Dis, 2020) are described below.

Hit rate of the full screen: of about 69,000 compounds, about 8,600 (12%) showed an effect of 50% or more. What follows is part of a selection rich in strong results, with near analogues and random picks from the rest.

In the assay the test system is Plasmodium berghei. Nature of the assay: Screen against P. berghei liver stage (PbLuc), transformed with Luciferase, at 10uM. The format is functional, HepG2. Particulars: tested at 10 uM.
As to `CC(=O)N1CCC2(CCN(Cc3cccc(F)c3)CC2)CC1`, the INHIBITION was -12.1%.

As to `CC(=O)N1CCC(c2nn(C)c3nccnc23)C1` (stereo not given), the INHIBITION is -2.11%.

For the compound `COc1cc(NCC(O)CN2CCCCCC2)ncn1` (stereo not given), the INHIBITION came to -25%.

In the case of `O=C(c1ccncc1F)N1CCCC1c1nc(-c2ccccc2)n[nH]1` (stereo not given), the INHIBITION is 16.8%.

Turning to `Cc1nn(C)c2nc(N(Cc3ccccc3)CC3CCCO3)sc12` (stereo not given), the INHIBITION is on record as 32.8%.

Take `COCCCNC(=O)C(C)n1cc(Br)cn1` (stereo not given): the INHIBITION is -33.2%.

As to `O=C(Cc1cn2ccccc2n1)N1CCCC(n2ccnc2)C1` (stereo not given), the INHIBITION turned out to be -43.6%.

As to `COCCCN1CC2(CCN(C(=O)Cc3csc(C)n3)CC2)CC1=O`, the INHIBITION was determined as -44.8%.

Turning to `CC(C)S(=O)(=O)CCN1CCc2c(ncn2C2CC2)C1`, the INHIBITION amounted to 67.1%.

For `Cc1nnc2n1CCN(Cc1nc(-c3ccoc3)no1)C2`, the INHIBITION is reported as -16.75%.

`CCc1cccc(N2CCC(NC(=O)C3CCCO3)CC2)c1` (stereo not given): the INHIBITION turned out to be 48.2%.

On to `COc1cc(OC)cc(C(=O)NCCCNc2ncccn2)c1`, for which the INHIBITION was -14.1%.

Take `COc1cc(NC(=O)c2ccc(CN3CC[C@H](O)C3)cc2)cc(OC)c1`: the INHIBITION is 67.6%.

With `Cc1nnc(N2C[C@H](OCc3ccncc3)[C@H]3OCCC[C@H]32)s1`, the INHIBITION is 19.5%.

Consider `CC(C)CN1CCc2[nH]cnc2C12CCN(C(=O)c1ccnn1C)CC2`, for which the INHIBITION is recorded as 65.8%.

On to `O=C1CCCCN1CSc1nnnn1-c1ccc(Cl)cc1`, for which the INHIBITION was 30.4%.

Consider `Cc1ccc(-c2cnc3n2CCN(C)C32CCN(CC3CC3)CC2)cc1`, for which the INHIBITION was -12.1%.

As to `CCc1ccccc1OC1CN(C(=O)CN(C)Cc2cccnc2)C1`, the INHIBITION is reported as -76.5%.

With `Cc1csc(CCNC(=O)N2CCC(NC(=O)OC(C)(C)C)CC2)n1`, the INHIBITION turned out to be 13.3%.

For the compound `CCC1(C(=O)O)CCCN(C(=O)c2ccc(N3CCN(C)CC3)cc2)C1` (stereo not given), the INHIBITION is on record as 33.7%.

Consider `CNCC(=O)N1CCCCC1c1nccc(C)n1` (stereo not given), for which the INHIBITION is 18.3%.

For `Cc1nc(C2CCCN(C(=O)c3ccc(S(C)(=O)=O)cc3)C2)no1` (stereo not given), the INHIBITION is -29.8%.

Turning to `CCN(C)S(=O)(=O)NCC1CCCN(Cc2ccccc2F)C1` (stereo not given), the INHIBITION is reported as 1.74%.

Consider `NC(=O)COc1ccc(CNCc2cc(F)ccc2F)cc1`, for which the INHIBITION was 1.56%.

Consider `COCC(=O)N1CCC(=O)N(C2CCCC2)Cc2cc(F)ccc21`, for which the INHIBITION was found to be -13.3%.

As for `Cc1n[nH]c(C)c1-c1cc(-c2cc[nH]c2)nc(N)c1C#N`, the INHIBITION is on record as 28%.

Regarding `O=C(NCc1nccn1CCc1ccccc1)NCC1(O)CCC1`, the INHIBITION was -4.15%.

Consider `Cc1nnc(SCCCNC(=O)c2ccc3c(c2)OCO3)s1`, for which the INHIBITION is 33.4%.

With `CSc1ccc(CNC(c2ccccc2)c2nccn2C)cc1` (stereo not given), the INHIBITION is 79.1%.

Consider `Cn1cc(CN2CCC3(CCCN3Cc3cccnc3)CC2)cn1`, for which the INHIBITION is listed as 29%.

With `Cn1ccnc1CN1CCOC(Cn2cccn2)C1` (stereo not given), the INHIBITION amounted to 7.08%.

For `CC(C)CCc1cc(C(=O)O)nc2[nH]c(=O)[nH]c(=O)c12`, the INHIBITION came to 2.29%.

Consider `CN(C)S(=O)(=O)N1CCN(Cc2ccnc(N3CCCC3)n2)CC1`, for which the INHIBITION was 7.52%.

In the case of `CN(Cc1ccccn1)C(=O)C(c1ccccc1)N1CCSCC1` (stereo not given), the INHIBITION amounted to 33.7%.

As for `Cc1cccc(CN2CCC3(CC2)CN(c2cnn(C)c2)C(=O)CO3)n1`, the INHIBITION came to 68.3%.

Take `CC(C(N)=O)N(C)CCCc1cc(-c2ccc(F)cc2)n(C)n1` (stereo not given): the INHIBITION is -52.5%.

Turning to `O=C(c1ccc(F)c(Cl)c1)N1C[C@H]2CC[C@@H](C1)N(Cc1ccccc1)C2`, the INHIBITION came to 68.5%.

With `CC(=O)N1CCCN(CCCSCc2ccccc2)CC1`, the INHIBITION is 15.7%.

As to `Cc1nccc([C@@H]2C[C@@H]3CCN(Cc4c(C)noc4C)C[C@H]3O2)n1`, the INHIBITION turned out to be 67.2%.

As to `c1ccc2sc(N3CCC4(CCCN4Cc4ncc[nH]4)CC3)nc2c1`, the INHIBITION is on record as 51.6%.

For `Cn1cnc(S(=O)(=O)N2CCCc3c(F)cc(F)cc32)c1Cl`, the INHIBITION was found to be 30.3%.

For `COc1c(CNCCNC(=O)c2ccccc2F)c(C)nn1C`, the INHIBITION is -7.31%.

Regarding `CCC(C)N1Cc2c(C(=O)N3CCOCC3)nn(C)c2C1` (stereo not given), the INHIBITION came to 19.5%.

For `CN1CCOC(C)(C(=O)N2CCN(C3CCCC3)CC2)C1` (stereo not given), the INHIBITION is listed as 32.8%.

For the compound `COCCN1C[C@@H]2CN(Cc3cccc(F)c3)CCC[C@]2(C(=O)O)C1`, the INHIBITION was -1.64%.

For `CN(C)C(=O)CN1CCC2(COCc3cnc(N4CCOCC4)nc32)C1` (stereo not given), the INHIBITION is reported as 19.4%.

In the case of `CC(C)(C)CC(=O)NCC(=O)Nc1ccn(CCCn2ccnc2)n1`, the INHIBITION was determined as 23.1%.

In the case of `Cc1cc(C)n(C2=NC(NCCCO)c3c(sc4c3CCCC4)N2)n1` (stereo not given), the INHIBITION worked out at 79.7%.

Regarding `Cc1nc(CN2C(=O)CCC23CCN(Cc2ccoc2)CC3)cs1`, the INHIBITION is on record as -30%.

Take `Cc1nc[nH]c1-c1nc2cc(S(=O)(=O)N3CCCC3)ccc2n1C`: the INHIBITION was determined as 4.71%.

For the compound `COc1ccccc1C1CNCCN1C(C)=O` (stereo not given), the INHIBITION was 9.98%.

On to `CC(C)Cc1nc(NC(=O)c2cc(-c3cccnc3)n[nH]2)n[nH]1`, for which the INHIBITION is 40.1%.

In the case of `CSCC[C@@H](CO)NC(=O)c1sc(-c2ccccc2Cl)nc1C`, the INHIBITION came out at 9.84%.

On to `O=C1O[C@@H]2CN(Cc3ccccn3)C[C@@H]2N1CCCc1ccc(F)cc1`, for which the INHIBITION is recorded as 15.1%.

In the case of `COc1cccc(C2CC(=O)Nc3nc(N)sc32)c1OC` (stereo not given), the INHIBITION was 5.53%.
